Bioassay records: PubChem, National Center for Advancing Translational Sciences (NCATS)
IL-1B inflam inh – inhibitors of inflammasome signaling (IL-1 beta secretion); THP-1 LPS/ATP IL-1B secretion, AlphaLISA, 16 h; hits give low values; activity change, % at 57.5 µM; actives 4.7% (n = 360,000); AID 743279; in the data active means activity change below about -50%; inconclusive means mostly about -30% to -49%
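THP-1 cells pretreated 1 hr with compounds (up to 57.5 uM final), then stimulated with LPS (250 ng/mL final) plus ATP (1.25 mM final); secreted IL-1B measured by AlphaLISA after 16 hr, decreased signal indicating inhibition.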
DT40 TDP1 no CPT – qHTS for Inhibitors of human tyrosyl-DNA phosphodiesterase 1 (TDP1): qHTS in cells in absence of CPT. Potency, µM (doses to about 46.2 µM), without a hit: at the top dose activity change, negative = growth inhibition, actives largely listed as inhibitors. AID 686978, 2013. DT40 Tdp1-/- hTDP1 cells, no CPT, ATP luminescence, 48 h. actives 15% (n = 420,000); further: potency means the concentration at half of the fitted maximal effect; nearly all actives have a fitted effect of over 55% in size
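Growth kinetics read by CellTiter-Glo luminescence after ≥48 hr at 37 °C. Cells: DT40 Tdp1-/- stably carrying human TDP1, 400 per well, compound exposure in the absence of CPT (DMSO vehicle).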
HT1080NT lethal – kills 2HG-producing HT-1080-NT fibrosarcoma cells. HT-1080-NT fibrosarcoma viability, CellTiter-Glo ATP luminescence, 48 h. Potency, µM (doses to about 46.1 µM), without a hit: top-dose activity, negative = less viability, hits mostly cytotoxic. actives 1.6% (n = 360,000). AID 686970;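 further: NT is the 2HG producing partner of a matched IDH1 knockdown line; potency means the concentration at half of the fitted maximal effect; 0% = DMSO-treated cells and -100% = media-only wells without cells; nearly all actives have a fitted effect of over 55% in size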
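Viability by CellTiter-Glo luminescence after 48 h compound exposure at 37C of HT-1080-NT cells (750/well, RPMI, 5% FBS). % activity scaled between DMSO wells and medium-only wells, then curve-fitted and categorized by curve class.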
DT40 TDP1 CPT – growth inhibition of DT40 Tdp1-/-;hTDP1 cells with camptothecin (screen for TDP1 inhibitors); chicken DT40 Tdp1-/-;hTDP1 cells + 20 nM CPT, ATP luminescence, 48 h; Potency, µM (top dose mostly 46.2 µM), for the others: at the highest dose activity change, negative = growth inhibition, most hits filed as inhibitors; actives 12% (n = 420,000); AID 686979; further: potency means the concentration at half of the fitted maximal effect; nearly all actives have a fitted effect of over 55% in size
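Cell growth measured by CellTiter-Glo luminescence after a minimum 48 h, 37 C compound exposure with 20 nM CPT in Tdp1-knockout DT40 cells stably expressing hTDP1, seeded 400/well; qHTS titration format.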
HT1080 IDH1KD tx – kills HT-1080 cells with IDH1 knockdown. AID 686971. HT-1080 IDH1 knockdown viability, ATP luminescence, 48 h. Potency, µM (titrated, usually from 46.1 µM), inactives show at the highest dose activity, negative = toxicity, actives largely listed as cytotoxic. actives 2% (n = 360,000);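 further: potency means the concentration at half of the fitted maximal effect; 0% = DMSO wells and -100% = cell-free medium wells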
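Cytotoxicity counter-line: IDH1KD HT-1080, 48 h, CellTiter-Glo. Curves classed by r2, magnitude and activity.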
Starred values were filed as active, the others as inactive; [ ] = remark or other dose. Hits are enriched below; roughly 19% of the tested compounds scored in any of these assays. Unless noted, the call rests on the fitted dose curve; in most records, active means well fitted curve in the direction sought with a large enough effect; inconclusive means small, poorly fitted or top-dose-only effect, or another doubt; inactive means no such curve, though single readings can be large; an effect the other way counts as inactive or inconclusive. Unless noted, on the % scale 0 is the no-effect control and ±100 the full control effect.

`Nc1nc(NCc2ccc(F)cc2)c2[nH]cnc2n1` gave DT40 TDP1 no CPT -13% and DT40 TDP1 CPT -3%.
For Cc1cc([N+](=O)[O-])ccc1NCc1ccco1 the results were IL-1B inflam inh 2, DT40 TDP1 no CPT 11%, HT1080NT lethal 9%, DT40 TDP1 CPT -2% and HT1080 IDH1KD tx 4%.
`O=C(COCc1cc(-c2cccs2)on1)NCc1cccc(Cl)c1` gave DT40 TDP1 no CPT -24% and DT40 TDP1 CPT -25%.
Screening CCOc1ccccc1C(=O)N(Cc1ccco1)Cc1ccccc1F returned DT40 TDP1 no CPT 21µM* and DT40 TDP1 CPT 21µM*.
For O=C(CCl)NCc1cc(-c2ccc(Cl)cc2)no1 the results were IL-1B inflam inh -75*, DT40 TDP1 no CPT 18µM*, HT1080NT lethal 12µM*, DT40 TDP1 CPT 10µM* and HT1080 IDH1KD tx 9.2µM*.
Fc1ccc(-c2nc3ccc(Cl)cn3c2Cc2cccc(F)c2)cc1 was read as IL-1B inflam inh -26, DT40 TDP1 no CPT 23µM*, HT1080NT lethal inconclusive, DT40 TDP1 CPT inconclusive and HT1080 IDH1KD tx inconclusive.
Screening O=C(OCc1cn([C@H]2C[C@H](c3ccccc3)N(Cc3cccs3)C[C@@H]2O)nn1)c1ccccc1 returned IL-1B inflam inh -18, DT40 TDP1 no CPT 21µM*, HT1080NT lethal -1%, DT40 TDP1 CPT inconclusive and HT1080 IDH1KD tx 3%.
For CC1CCCCN1S(=O)(=O)c1ccc(C(=O)Nc2nnc(C3CC3)o2)cc1 (centres undefined) the results were IL-1B inflam inh 31, DT40 TDP1 no CPT inconclusive, HT1080NT lethal -11%, DT40 TDP1 CPT 16µM* and HT1080 IDH1KD tx inconclusive.
`COc1ccc(OC)c(-c2cc(C(=O)Nc3ccc(C)c(C)c3)no2)c1` gave DT40 TDP1 no CPT 18µM* and DT40 TDP1 CPT inconclusive.
Screening CN(C(=O)c1cnn(-c2nccc(-c3ccccc3C(F)(F)F)n2)c1C1CC1)C1CCOC1 (centres undefined) returned DT40 TDP1 no CPT -17% and DT40 TDP1 CPT inconclusive.
For N#CCc1cc2ccc3cccc4ccc(c1)c2c34 the results were IL-1B inflam inh -18, DT40 TDP1 no CPT inconclusive, HT1080NT lethal 11%, DT40 TDP1 CPT -5% and HT1080 IDH1KD tx -15%.
For COc1ccc(N/C(C)=C/C(=S)Nc2ccccc2)cc1 the results were IL-1B inflam inh 25, DT40 TDP1 no CPT inconclusive, HT1080NT lethal -3%, DT40 TDP1 CPT 10µM* and HT1080 IDH1KD tx -8%.
`Cc1cc(C)cc(NS(=O)(=O)c2c(C(=O)N3CCOCC3)c(C)n(C)c2C)c1` gave IL-1B inflam inh -24, DT40 TDP1 no CPT -4%, HT1080NT lethal 4%, DT40 TDP1 CPT inconclusive and HT1080 IDH1KD tx 7%.
Screening O=C(NCCc1ccccc1)C1COc2ccccc2O1 (centres undefined) returned IL-1B inflam inh -6, DT40 TDP1 no CPT -24%, HT1080NT lethal 16%, DT40 TDP1 CPT -8% and HT1080 IDH1KD tx 12%.
`NC(Cc1ccc(Cl)cc1)c1csc(Nc2nccc(C(F)(F)F)n2)n1` (centres undefined) gave IL-1B inflam inh -56*, DT40 TDP1 no CPT inconclusive, HT1080NT lethal 16µM*, DT40 TDP1 CPT inconclusive and HT1080 IDH1KD tx 23µM*.
For CC1CN(C(=O)CCN2C(=O)c3ccccc3C2=O)CC(C)O1 (centres undefined) the results were IL-1B inflam inh 10, DT40 TDP1 no CPT -19%, HT1080NT lethal 9%, DT40 TDP1 CPT -3% and HT1080 IDH1KD tx 10%.
CCCCCCCCNS(=O)(=O)CCNCCCC was read as IL-1B inflam inh inconclusive, DT40 TDP1 no CPT 16µM*, HT1080NT lethal -9%, DT40 TDP1 CPT inconclusive and HT1080 IDH1KD tx -1%.
Screening N#Cc1c(-c2ccc(F)cc2)ccnc1N1CCOCC1 returned IL-1B inflam inh -2, DT40 TDP1 no CPT -12%, HT1080NT lethal 2%, DT40 TDP1 CPT -38% and HT1080 IDH1KD tx 7%.
N#C/C(=C/c1ccc(Cl)cc1)c1nc(-c2ccc(Br)cc2)cs1 was read as DT40 TDP1 no CPT -21% and DT40 TDP1 CPT 2%.
Cc1c(Cl)cccc1NC(=O)c1oc2ccc(S(=O)(=O)N3CCCCCC3)cc2c1C was read as DT40 TDP1 no CPT 8.2µM* and DT40 TDP1 CPT inconclusive.
`CCCCN(CC)CCCNC(=O)c1ccc(CS(=O)(=O)c2ccccc2C)o1` gave IL-1B inflam inh 17, DT40 TDP1 no CPT 24%, HT1080NT lethal -14%, DT40 TDP1 CPT -4% and HT1080 IDH1KD tx 8%.
CC(NC(=O)c1cccnc1)c1nnc2n1CCN(Cc1ccc(F)cc1F)CC2 (centres undefined) was read as DT40 TDP1 no CPT -18% and DT40 TDP1 CPT 24%[9.04 µM].
`CCOC(=O)C1NN=C(C(=O)c2ccc(C)cc2)C1c1ccc(C)cc1` (centres undefined) gave IL-1B inflam inh inconclusive, DT40 TDP1 no CPT 21µM*, HT1080NT lethal 0%, DT40 TDP1 CPT 18µM* and HT1080 IDH1KD tx 0%.
CCOC(=O)N1CCC(NC(=O)c2cc(C(=O)NC3CCN(Cc4ccccc4)CC3)ccc2CO)CC1 was read as IL-1B inflam inh -8, DT40 TDP1 no CPT -24%, HT1080NT lethal -3%, DT40 TDP1 CPT 1.8µM* and HT1080 IDH1KD tx 1%.
`CCCCN1C(=O)C(C#N)CC2=C1CC(C)(C)CC2=O` (centres undefined) gave IL-1B inflam inh 5, DT40 TDP1 no CPT -5%, HT1080NT lethal 2%, DT40 TDP1 CPT -4% and HT1080 IDH1KD tx 4%.
COc1ccc(OC)c(NC(=O)CSc2ccnc(=O)[nH]2)c1 was read as DT40 TDP1 no CPT -6% and DT40 TDP1 CPT -5%.
For COc1c(-c2coc3cc4c(cc3c2=O)CC(OC(C)=O)C(C)(C)O4)ccc2c1C=CC(C)(C)O2 (centres undefined) the results were DT40 TDP1 no CPT 0.92µM* and DT40 TDP1 CPT 1.3µM*.
O=C(NCC(c1ccco1)N1CCCCC1)c1ccc(COc2ccccc2)cc1 (centres undefined) was read as IL-1B inflam inh -72*, DT40 TDP1 no CPT inconclusive, HT1080NT lethal -1%, DT40 TDP1 CPT inconclusive and HT1080 IDH1KD tx -10%.
